According to PubChem BioAssay:
Inconclusive results are not listed. Activity calls are given as the source filed them.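 Rule for the calls, unless noted: active = normalized viability below 100% at a tested concentration; inactive = the rest.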

Experiments:
[1] = growth inhibition of DIPG glioma cells, dose response, cell-based, SU-DIPG-XVII, MIPE5.0, CellTiter-Glo, qHTS (AID 1347060; cut-off not given, nearly all actives have AC50 up to about 26 µM;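 note: cells exposed to compound for 48 hours before viability readout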); conditions: SU-DIPG-XVII viability, CellTiter-Glo ATP luminescence
[2] = growth inhibition of DIPG glioma cells, dose response, cell-based, SU-DIPG-XIII, MIPE4.0, CellTiter-Glo, qHTS (AID 1347061; cut-off not given, nearly all actives have AC50 up to about 37 µM;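 note: cells exposed to compound for 48 hours before readout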); conditions: SU-DIPG-XIII viability, CellTiter-Glo ATP luminescence
[3] = growth inhibition of DIPG glioma cells, dose response, cell-based, JHH-DIPG-1, MIPE4.0, CellTiter-Glo, qHTS (AID 1347062; cut-off not given, nearly all actives have AC50 up to about 27 µM;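 note: cells exposed to compound for two days before readout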); conditions: JHH-DIPG-1 viability, CellTiter-Glo ATP luminescence
[4] = growth inhibition of DIPG glioma cells, dose response, cell-based, SU-DIPG-IV, MIPE4.0, CellTiter-Glo, qHTS (AID 1347063; cut-off not given, nearly all actives have AC50 up to about 30 µM;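 note: compound exposure lasted 48 hours before the viability readout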); conditions: SU-DIPG-IV viability, CellTiter-Glo ATP luminescence
[5] = growth inhibition of DIPG glioma cells, dose response, cell-based, SU-DIPG-XIII, MIPE5.0, CellTiter-Glo, qHTS (AID 1347064; cut-off not given, nearly all actives have AC50 up to about 23 µM;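 note: cells exposed to compound for 48 hours before the viability read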); conditions: SU-DIPG-XIII viability, CellTiter-Glo ATP luminescence
[6] = viability loss in pontine glioma line – cell-based, SU-DIPG-XXV, MIPE5.0, CellTiter-Glo, qHTS, dose response (AID 1347065; cut-off not given, nearly all actives have AC50 up to about 26 µM;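 note: cells exposed to compound for 48 hours before ATP readout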); conditions: CellTiter-Glo ATP luminescence
[7] = SU-DIPG-VI glioma cell viability, MIPE4.0 library, CellTiter-Glo luminescence, qHTS (AID 1347066; cut-off not given, nearly all actives have AC50 up to about 30 µM;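 note: cells exposed to compound for 48 hours before readout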); conditions: CellTiter-Glo ATP luminescence
[8] = JHH-DIPG-1 glioma cell viability, MIPE5.0 library, CellTiter-Glo luminescence, qHTS (AID 1347067; cut-off not given, nearly all actives have AC50 up to about 26 µM;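 note: cells exposed to compound for 48 hours before readout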); conditions: JHH-DIPG-1 glioma viability, CellTiter-Glo ATP luminescence
[9] = SU-DIPG-XXV glioma cell viability, MIPE5.0 library, qHTS (AID 1347068; cut-off not given, nearly all actives have IC50 up to about 30 µM;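 note: cells exposed to compound for 48 hours before viability readout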)
[10] = modifiers of HSF1 nuclear foci, imaging, Selleck Cancer Library (AID 1347162; in the data active = plate-normalised HSF1 focus index below about 0.46); conditions: human cells, at 10 µM; SSMD: measured here: HSF1 foci SSMD mean; cell count: measured here: cell number; plate-normalised HSF1 focus index: stronger effect = lower value
[11] = ovarian cancer cell viability with rucaparib, profiling panel, oncology-focused library, rucaparib conditional (AID 1508598); conditions: patient-derived ovarian cancer cells, CellTiter-Glo viability, 144 h, stronger effect = lower value
[12] = sensitizers of A549 cells to miR-34 induction, primary screen, imaging, A549 dox-inducible miR-34, nuclei and caspase counts (AID 1347080;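 active = compounds whose cell count with miR-34 switched on is under 0.7 times the count with it off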); conditions: A549 miR-34 inducible, Hoechst nuclei count, 48 h
[13] = survival rescue of mitochondrial mutant cells in low glucose, primary screen, MELAS cybrids, Rieske KO mouse fibroblasts, CellTiter-Glo (AID 1508586;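 active = mean z-score across replicates of 1.96 or higher in either the MELAS or the Rieske mutant cell line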;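 note: z relative to plate mean and SD of compound and empty wells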)
[14] = at 0.000305 µM, OCI-C5x cells, with rucaparib 10 µM, 100% = cells with rucaparib alone
[15] = at 0.000305 µM, OCI-C5x cells, without rucaparib
[16] = at 0.000305 µM, OCI-P5x cells, with rucaparib 20 µM, 100% = cells with rucaparib alone
[17] = at 0.000305 µM, OCI-P5x cells, without rucaparib
[18] = at 0.00122 µM, OCI-C5x cells, with rucaparib 10 µM, 100% = cells with rucaparib alone
[19] = at 0.00122 µM, OCI-C5x cells, without rucaparib
[20] = at 0.00122 µM, OCI-P5x cells, with rucaparib 20 µM, 100% = cells with rucaparib alone
[21] = at 0.00122 µM, OCI-P5x cells, without rucaparib
[22] = at 0.00488 µM, OCI-C5x cells, with rucaparib 10 µM, 100% = cells with rucaparib alone
[23] = at 0.00488 µM, OCI-C5x cells, without rucaparib
[24] = at 0.00488 µM, OCI-P5x cells, with rucaparib 20 µM, 100% = cells with rucaparib alone
[25] = at 0.00488 µM, OCI-P5x cells, without rucaparib
[26] = at 0.0195 µM, OCI-C5x cells, with rucaparib 10 µM, 100% = cells with rucaparib alone
[27] = at 0.0195 µM, OCI-C5x cells, without rucaparib
[28] = at 0.0195 µM, OCI-P5x cells, with rucaparib 20 µM, 100% = cells with rucaparib alone
[29] = at 0.0195 µM, OCI-P5x cells, without rucaparib
[30] = at 0.0781 µM, OCI-C5x cells, with rucaparib 10 µM, 100% = cells with rucaparib alone
[31] = at 0.0781 µM, OCI-C5x cells, without rucaparib
[32] = at 0.0781 µM, OCI-P5x cells, with rucaparib 20 µM, 100% = cells with rucaparib alone
[33] = at 0.0781 µM, OCI-P5x cells, without rucaparib
[34] = at 0.313 µM, OCI-C5x cells, with rucaparib 10 µM, 100% = cells with rucaparib alone
[35] = at 0.313 µM, OCI-C5x cells, without rucaparib
[36] = at 0.313 µM, OCI-P5x cells, with rucaparib 20 µM, 100% = cells with rucaparib alone
[37] = at 0.313 µM, OCI-P5x cells, without rucaparib
[38] = at 1.25 µM, OCI-C5x cells, with rucaparib 10 µM, 100% = cells with rucaparib alone
[39] = at 1.25 µM, OCI-C5x cells, without rucaparib
[40] = at 1.25 µM, OCI-P5x cells, with rucaparib 20 µM, 100% = cells with rucaparib alone
[41] = at 1.25 µM, OCI-P5x cells, without rucaparib
[42] = at 5 µM, OCI-C5x cells, with rucaparib 10 µM, 100% = cells with rucaparib alone
[43] = at 5 µM, OCI-C5x cells, without rucaparib
[44] = at 5 µM, OCI-P5x cells, with rucaparib 20 µM, 100% = cells with rucaparib alone
[45] = at 5 µM, OCI-P5x cells, without rucaparib
[46] = stronger effect = lower value, cell number ratio, induced over uninduced
[47] = measured here: relative caspase fold change +Dox/-Dox
[48] = measured here: total cells with miR-34 induction, stronger effect = lower value
[49] = measured here: total cells without miR-34 induction
[50] = MELAS cybrid survival, CellTiter-Glo 48 h, stronger effect = higher value
[51] = Rieske KO mouse fibroblast survival, CellTiter-Glo 72 h

Cn1c(=O)c(F)c(Nc2ccc(I)cc2F)c2c(=O)n(C[C@@H](O)CO)cnc21
7260: cell count [10]
active: AC50 [1] 66.1 nM | AC50 [2] 264 nM | AC50 [3] 235 nM | AC50 [4] 3320 nM | AC50 [5] 132 nM | AC50 [6] 295 nM | AC50 [8] 66.1 nM | IC50 [9] 1860 nM | viability [11, 16] 96.8% | viability [11, 20] 81.5% | viability [11, 21] 78.8% | viability [11, 24] 69% | viability [11, 25] 76.3% | viability [11, 28] 59.1% | viability [11, 29] 66.1% | viability [11, 30] 88.1% | viability [11, 32] 54.4% | viability [11, 33] 64.1% | viability [11, 34] 86.7% | viability [11, 35] 88.4% | viability [11, 36] 43.7% | viability [11, 37] 47.9% | viability [11, 38] 58.9% | viability [11, 39] 92.3% | viability [11, 40] 34.4% | viability [11, 41] 38.4% | viability [11, 42] 49.3% | viability [11, 43] 61.2% | viability [11, 44] 2.17% | viability [11, 45] 26.7%
inactive: outcome [7] | plate-normalised HSF1 focus index [10] 1.1 | viability [11, 14] 107% | viability [11, 15] 128% | viability [11, 17] 106% | viability [11, 18] 102% | viability [11, 19] 116% | viability [11, 22] 104% | viability [11, 23] 118% | viability [11, 26] 102% | viability [11, 27] 111% | viability [11, 31] 103%
1.8: SSMD [10]

CC1(C)CC(=O)c2c(C(F)(F)F)nn(-c3ccc(C(N)=O)c(NC4CCC(O)CC4)c3)c2C1 (centres undefined)
active: AC50 [1] 118 nM | AC50 [2] 469 nM | AC50 [3] 166 nM | AC50 [4] 132 nM | AC50 [5] 148 nM | AC50 [6] 105 nM | AC50 [7] 148 nM | AC50 [8] 118 nM | IC50 [9] 186 nM | z-score [13, 50] 2.87
-1.99: z-score [13, 51]
0.783: fold change [12, 47]
3040: cell count [12, 48]
inactive: fold change [12, 46] 0.978
3110: cell count [12, 49]

COc1ccc(-c2cc3c(C)nc(N)nc3n(C3CCC(OCCO)CC3)c2=O)cn1 (centres undefined)
inactive: fold change [12, 46] 0.719 | z-score [13, 50] 1.34
1320: cell count [12, 49]
-2.85: z-score [13, 51]
0.958: fold change [12, 47]
active: AC50 [1] 661 nM | AC50 [2] 418 nM | AC50 [3] 590 nM | AC50 [4] 13.2 nM | AC50 [5] 468 nM | AC50 [6] 235 nM | AC50 [7] 1180 nM | AC50 [8] 934 nM | IC50 [9] 1320 nM
948: cell count [12, 48]

COc1ncc(-c2ccc3nccc(-c4ccnnc4)c3c2)cc1NS(=O)(=O)c1ccc(F)cc1F
active: AC50 [1] 26.3 nM | AC50 [2] 46.9 nM | AC50 [3] 1660 nM | AC50 [4] 10.5 nM | AC50 [5] 46.8 nM | AC50 [6] 16.6 nM | AC50 [7] 33.2 nM | AC50 [8] 93.4 nM | IC50 [9] 105 nM | viability [11, 16] 86.7% | viability [11, 17] 84.8% | viability [11, 18] 84.7% | viability [11, 19] 89.8% | viability [11, 20] 67.8% | viability [11, 21] 69.1% | viability [11, 22] 62.5% | viability [11, 23] 53.2% | viability [11, 24] 43.9% | viability [11, 25] 46.3% | viability [11, 26] 39.4% | viability [11, 27] 37.6% | viability [11, 28] 31.6% | viability [11, 29] 27% | viability [11, 30] 32.8% | viability [11, 31] 30.6% | viability [11, 32] 24.3% | viability [11, 33] 17.1% | viability [11, 34] 23.7% | viability [11, 35] 23.6% | viability [11, 36] 17.6% | viability [11, 37] 11% | viability [11, 38] 23.9% | viability [11, 39] 23.5% | viability [11, 40] 13.9% | viability [11, 41] 8.06% | viability [11, 42] 10.5% | viability [11, 43] 9.68% | viability [11, 44] 2.14% | viability [11, 45] 1.41%
inactive: fold change [12, 46] 1.04 | plate-normalised HSF1 focus index [10] 0.907 | z-score [13, 50] 1.15 | viability [11, 14] 107% | viability [11, 15] 105%
1220: cell count [12, 49]
6380: cell count [10]
1270: cell count [12, 48]
-1.81: SSMD [10]
0.656: fold change [12, 47]
-2.62: z-score [13, 51]
